An excerpt weighted towards active compounds, which were near 3.3% of everything screened.
KCC2 mod = modulates chloride dependent transport by human KCC2 | KCC2 cells, thallium flux FluoZin-2 fluorescence | B-score of Tl+ flux slope (higher = more flux/activation; lower = inhibition) at 10 µM | actives 2.2% (n = 190,000) | AID 1456;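 active means thallium flux slope and its plate-corrected score both differing from the plate sample mean at a set confidence after two filtering rounds, in either direction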;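 further: slope of fluorescence scaled to starting intensity during 10 to 20 s after thallium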
Efflux pump mplx = inhibitors of Candida antifungal efflux pumps expressed in yeast. S. cerevisiae Candida pump triplex, Nile Red efflux. inhibition, % at 10 µM. actives 0.44% (n = 330,000). AID 485275;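 active means plate passing quality check with inhibition over a set limit, or well fluorescence over plate mean plus 4 SD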;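 further: Nile Red retained in pooled yeast measured as flow cytometry median fluorescence; 0% = buffer negative control and 100% = Enniatin B positive control; higher means more Nile Red kept so more efflux inhibition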
PHOSPHO1 inh = blocks human PHOSPHO1 phosphatase activity; inhibition, % at 13.3 µM; recombinant PHOSPHO1, absorbance phosphatase assay; actives 1.1% (n = 290,000); Q8TCT1; in the data active means inhibition above about 60%
Target sequence (Q8TCT1 whole entry, looked up): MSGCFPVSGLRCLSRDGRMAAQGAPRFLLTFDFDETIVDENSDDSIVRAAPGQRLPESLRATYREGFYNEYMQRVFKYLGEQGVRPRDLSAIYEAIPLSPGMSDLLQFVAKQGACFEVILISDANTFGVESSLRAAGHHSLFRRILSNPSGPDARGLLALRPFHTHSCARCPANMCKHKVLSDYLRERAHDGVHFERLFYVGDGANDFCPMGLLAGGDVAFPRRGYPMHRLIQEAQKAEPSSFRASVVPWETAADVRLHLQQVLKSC
Calb FLC = affects C. albicans growth with fluconazole; C. albicans CaCi-2 (fluconazole-resistant clinical isolate) + fluconazole, Alamar Blue growth, 48 h; growth inhibition, % (test concentration not listed); actives 0.57% (n = 300,000); AID 1979;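 active means growth inhibition above about 58% in most replicates, limit read from the data, passing the limit was not always enough; inconclusive means exactly half the replicates above a set limit; inactive means most replicates below a set limit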;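 further: all wells also contain fluconazole at 8 µg/ml as a sub-toxic cotreatment; 0% = median of DMSO wells and 100% = median of geldanamycin control wells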
Cardio protect = myocardial damage modulation in H9c2 cells | H9c2 cardiomyocytes, H2O2 injury protection, ATPLite, 2 h | protection from H2O2 cell death, % at 20 µM | actives 0.63% (n = 360,000) | AID 588492;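 active means compounds giving at least 50% protection of heart cells from peroxide-induced death in the single-dose screen, raw or plate-pattern-corrected value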;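 further: 0% = DMSO wells with peroxide and 100% = DMSO wells without peroxide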
KCC2 secondary = KCC2 (human) modulation, secondary assay | normalised thallium flux (F/F0 slope) at 10 µM | shares compounds with KCC2 mod | HEK293-KCC2, thallium flux, FluoZin2 fluorescence; hits give high values | AID 1713 | actives 15% (n = 3,700);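 active means thallium flux slope above the same plate's solvent-only control mean plus 3 SD; inconclusive means the two replicate wells disagree; inactive means no significant difference from solvent-only control wells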
KCC2 bumet counter = bumetanide-insensitive thallium flux in KCC2 cells with ouabain, counter-screen | AID 1714 | HEK293-KCC2 + bumetanide/ouabain, thallium flux FluoZin2; hits give high values | normalized thallium flux at 10 µM | actives 49% (n = 3,700) | shares compounds with KCC2 mod;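 active means thallium entry rate above the same plate's blocked-transporter control wells by more than 3 SD; inconclusive means the two repeat wells disagree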;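 further: raw slope of fluorescence over initial fluorescence between 10 and 20 s after thallium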
KCC2 secondary2 = confirmation of human KCC2 transport modulators; shares compounds with KCC2 mod; HEK293-KCC2, thallium flux FluoZin2 fluorescence; actives lie on both sides; F/F0 rise rate, 10–20 s post-thallium; normalized thallium flux at 10 µM; actives 23% (n = 3,700);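 active means thallium flux slope more than 3 SD above or below the plate's solvent-only control mean, mostly below; inconclusive means the two repeat wells disagreed; inactive means no significant shift from solvent-only controls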;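 further: raw slope with 0.1% DMSO as baseline and bumetanide as block control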
HEK counter1 = acts in parental HEK cells, KCC2 counter-screen. AID 1716. shares compounds with KCC2 mod. actives 46% (n = 3,700). HEK293 parental cells, thallium flux FluoZin2, ouabain; baseline-ratio fluorescence slope, 10–20 s after thallium. thallium flux rate (normalised fluorescence) at 10 µM;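 active means thallium flux rate significantly above the same plate's solvent-only control wells, beyond their mean plus 3 SD; inconclusive means the two replicate wells gave conflicting results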
KCC2 ouabain = confirmation of human KCC2 modulators with ouabain; HEK293-KCC2, thallium flux FluoZin2 fluorescence; bidirectional: low = inhibitor, high = activator; AID 1717; actives 48% (n = 3,700); shares compounds with KCC2 mod; raw Tl+ flux slope (below DMSO = inhibition, above = activation) at 10 µM;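 active means thallium flux slope beyond 3 SD from same-plate DMSO control mean in most replicates, usually higher, sometimes lower; inconclusive means repeat tests gave conflicting results; inactive means no significant difference from controls in most replicates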;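 further: slope of initial-normalized fluorescence between seconds 10 and 20 after thallium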
HEK counter2 = parental HEK flux effect, counter-screen 2. shares compounds with KCC2 mod. HEK293 parental, thallium flux FluoZin-2 fluorescence slope. thallium flux slope at 10 µM. actives 33% (n = 3,700). AID 1718;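 active means thallium flux slope above the same plate's solvent-control mean plus 3 SD in both duplicate wells; inconclusive means duplicate wells that disagreed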;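 further: run without ouabain in cells lacking the KCC2 cotransporter; slope of fluorescence scaled to its starting value between 10 and 20 s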
The depositor's hits bear a star; i = inactive; u = inconclusive; x = no result shown.

SMILES | KCC2 mod | Efflux pump mplx | PHOSPHO1 inh | Calb FLC | Cardio protect | KCC2 secondary | KCC2 bumet counter | KCC2 secondary2 | HEK counter1 | KCC2 ouabain | HEK counter2
O=C(C=Cc1ccc(Cl)s1)c1ccc(Cl)s1 | x | x | x | x | -5 | x | x | x | x | x | x
O=C(NC(=S)Nc1ccccc1N1CCN(C(=O)c2ccccc2)CC1)c1cccs1 | -0.4 | 0 | 16 | 5 | 42 | x | x | x | x | x | x
CCN(C(=O)CN1C(=O)NC(c2ccccc2)(c2ccc(C)c(C)c2)C1=O)C1CCCCC1 (centres undefined) | x | 0 | x | x | -3 | x | x | x | x | x | x
CN(CC(=O)N1CC(=O)N(CCc2ccccc2)C(=O)C1)S(=O)(=O)c1cccc2nsnc12 | -4* | 0 | 1 | 3 | 2 | 0.0058 | 0.0056* | u | 0.0085 | u | 0.012
CCC(CO)NCC#Cc1ccccc1 (centres undefined) | 0.69 | 0 | 29 | 0 | -1 | x | x | x | x | x | x
CC(=O)Nc1sc(C)c(C)c1C(=O)OCCOc1ccccc1 | x | 0 | -14 | -2 | -4 | x | x | x | x | x | x
C[C@@H]1[C@H]2[C@@H]3CC[C@@H](C3)[C@H]2CN[C@H]1c1cn(Cc2ccccc2)c2ccccc12 | x | 0 | x | x | -21 | x | x | x | x | x | x
CCOC(=O)n1c(O)c(N=NC(N)=S)c2cc(C)ccc21 | 18* | 0 | -61 | -7 | 4 | 0.016 | 0.038* | u | 0.014* | 0.031* | 0.016*
COc1ccc2nc(-c3ccccc3)cc(C(=O)N3CCC3)c2c1 | x | 0 | x | x | 5 | x | x | x | x | x | x
C[C@H](NC(N)=O)C(=O)Nc1ccc(N2CCOCC2)c(S(=O)(=O)Nc2ccc(Cl)cc2)c1 | x | 0 | x | x | 0 | x | x | x | x | x | x
CN(C)S(=O)(=O)c1ccc(NC(=S)NC(=O)c2cccs2)cc1 | 4* | 0 | 35 | 15 | 2 | 0.0094 | 0.016* | 0.029 | 0.0084* | u | 0.0097
COc1cccc2cc(C(=O)CS(=O)(=O)c3ccc(Cl)cc3)c(=O)oc12 | x | 0 | 26 | 5 | 31 | x | x | x | x | x | x
CCC(=O)NC(c1ccc(C)cc1)c1ccc2cccnc2c1O (centres undefined) | x | 0 | x | 0 | 45 | x | x | x | x | x | x
Cc1ccc(CN2C(=O)[C@H]3Cc4c([nH]c5ccccc45)C(C)(C)N3C2=O)cc1 | x | 0 | x | 2 | 10 | x | x | x | x | x | x
N#CC(C#N)=C(Nc1ccc(F)cc1)SCc1cccc(F)c1 | -5.1* | 0 | 11 | 28 | -19 | 0.005 | u | 0.025* | u | 0.014* | 0.0091*
COc1ccc(CNS(=O)(=O)CCNC(=O)c2cccc(OC)c2)cc1 | x | 0 | x | -9 | 7 | x | x | x | x | x | x
CC(C)c1nc2c(c(=O)c3ccccc3n2C)c(=O)n1CCc1ccccc1 | -4.4* | 0 | 15 | u | 3 | 0.01 | 0.022* | 0.032 | 0.012* | 0.021 | 0.011
CC1Cc2cc(/C=C3/SC(=S)NC3=O)ccc2O1 (centres undefined) | 81* | 0 | 56 | 0 | -11 | u | 0.12* | 0.05* | 0.065* | 0.087* | 0.051*
O=c1c(-c2cnn(-c3ccccc3)c2)coc2cc(O)ccc12 | -4.1* | 0 | -6 | 36 | -6 | 0.0071 | 0.0059* | 0.026* | 0.0076 | u | 0.011
NC(=O)COC(=O)c1ccc(S(=O)(=O)N2CCCCCC2)cc1 | 0.73 | 0 | -11 | 4 | 2 | x | x | x | x | x | x
O=C(NC1CCCCC1)C(c1cccs1)N(Cc1cccs1)C(=O)c1cccs1 (centres undefined) | 0.14 | 0 | -12 | -8 | -1 | x | x | x | x | x | x

Source: PubChem BioAssay
